Results: the supplement of paper PMC6555819

Tests used:
Experiment in all cases: PBM binding z-score (relative to random genomic background probes); higher = stronger binding; sequences stand for … in GC…GCGATTGACAGCGTAGAATGAAGG
[1] = tested on: RARb homodimer (NR concentration 270 nM)
Method in brief: (§1)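 Regression normalization was applied to scanned fluorescence from custom Agilent 4×180K protein-binding microarrays. Before scanning, arrays were incubated 1 h with ligand-free nuclear receptor dimers, and binding was detected with antibodies against each partner (one per run). Binding z-scores use the random background probes as reference.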

[2] = tested on: RARg:RXRa (NR concentration 270 nM, RXRa partner concentration 90 nM)
Method in brief: as §1

[3] = tested on: RARg homodimer (NR concentration 270 nM)
Method in brief: as §1

[4] = tested on: RXRa DBDmut IVT, anti-RXR (DBD mutation: RXRa K156A/R161A, NR concentration 90 nM)
Method in brief: as §1

[5] = tested on: RXRa homodimer (NR concentration 180 nM)
Method in brief: as §1

[6] = tested on: THRa:RXRa (NR concentration 90 nM, RXRa partner concentration 90 nM)
Method in brief: as §1

[7] = tested on: THRa homodimer (NR concentration 90 nM)
Method in brief: as §1

[8] = tested on: VDR homodimer (NR concentration 270 nM)
Method in brief: as §1

Sequence	PBM binding z-score [1]	PBM binding z-score [2]	PBM binding z-score [3]	PBM binding z-score [4]	PBM binding z-score [5]	PBM binding z-score [6]	PBM binding z-score [7]	PBM binding z-score [8]
CCTACTGGGCCATAAGGTCATTGATATCAACGTT	3.91	3.77	3.15	1.01	3.28	4.14	4.56	2.93
AGAATGAGGTTATTAAGATCAGGGATTTGCGGTC	0.902	1.19	1.05	1.96	1.76	2.29	0.681	1.2
CGTCAAAGTTCAACTAAGGTAAGGTAAAGCACGC	3.92	5.8	6.23	4.39	4.88	5.19	1.95	3.59
CTACCAAGGTGAACAAGGTCTTTGATTACTATTC	1.24	0.878	0.946	0.886	0.789	2.52	1.42	0.414
ATCTCTAGGTAAAAGTTCAGTCAATCCCGAGGAT	2.54	2.1	2.2	1.12	1.7	1.53	0.584	2.36
TTACCAAGGTGAAGGTCGTTGATCCCTCTGTAGA	1.7	1.29	1.32	0.0227	1.7	2.34	1.1	1.15
GATACAGGGTCAAGACCAGAGTACGCGTATTGAT	3.07	4.94	4.7	2.23	5.54	3.33	0.503	2.14
CCGACTGGGGCAATGGTTACCATACTCAGTACGA	-0.241	-0.0332	0.28	-0.545	0.082	-0.548	-0.465	-0.489
ATCTCTAGGTAAAGATAGTTCACTGAATGCAAAT	1.54	1.1	1.18	0.234	0.828	1.31	0.149	1.13
ACTAGCAGGCCAAGGGTCACTTAAGATTAGTCCG	3.52	4.12	4.04	0.5	3.87	2.96	0.297	0.981
TCGGCTAGGTCAGTTGGTCAGCTAACGAGCTGCC	2.79	2.88	3.91	0.368	0.942	1.14	-0.051	-0.233
ATCTCTAGGTCAAGATAGTTCAGTGAATGCAAAT	3.89	4.63	5.48	1.58	3.14	3.35	1.71	1.73
GCTGCTAGGTCAGATTGGTCAGCTAACGGGTACG	2.58	2.22	3.18	0.569	1.11	1.73	0.354	0.117
ATTTACGGGTCAACGAGGTTATAGCACGCGTATA	3.79	6.1	5.62	2.5	6.99	4.19	1.43	4.5
ATATGTAGGTTATAGGGTCATTCAGTTTGCGCAT	3.76	4.28	3.26	2.26	4.98	3.83	3.31	4.34
CCGACTGGGGCAGAAAGGTTGCCATACCATCCGG	0.631	0.253	0.175	-1.11	0.422	-0.0628	-0.642	-0.404
ACTAGCAGGCCAAGTTTGGGTCGCTCAAACAAAG	0.422	0.182	-0.0192	-0.368	-0.399	0.704	-0.599	-0.503
GGAACGAGGGCAAAGTTGATCGCATCTGTCGACG	1.19	1.83	1.8	2.72	1.92	1.19	-0.32	1.61
CCTGCTAGGTCAACGGTCAGCTAAAGCAGCTCGC	3.72	4.6	5.11	2.02	3.13	2.79	0.878	0.529
CGTCCAAGGTCAAGGTCCGTGAAAGAGACTCGAA	4.19	6.16	6.84	3.57	5.96	3.82	2.69	2.27
ATCTCTAGGTAACCAAGGTCAGTGAATGCCGAAC	3.5	2.62	2.69	0.51	2.14	3.31	2.53	1.52
TCTCGGAGGACACCAAGGTCAGAGCTTTCCAGAG	3.68	2.96	3.73	0.966	1.75	3.13	2.38	2.31
ACTAGCAGGCCAAGGCTCACTCAAGATTAGTCCG	-0.234	-0.222	0.0156	-0.206	-0.0748	-0.43	-0.144	-0.802
CTCGAAAGGTCGTGCTCAGGTAAGTATACCAAAC	2.92	4.8	4.35	2.12	5.15	3.62	0.655	1.17
ATCGACAGGTCGAGGTGAGTATAGAGAAAGGGAA	0.915	1.68	1.89	-0.333	1.22	1.59	0.108	0.0129
ACTAGCAGGCCAAGTTTCGGTCACTCAAACAAAG	1.95	1.68	1.53	0.194	-0.395	0.604	0.212	-0.0934
GTACCAAGATGAATAGGTCGTTGATGAGTAGGCG	0.283	0.181	0.272	-0.187	0.691	0.143	-0.535	-0.179
TCATATAGGTAAAAGGTGAAATTCGGTGTGGTAA	1.8	1.8	0.738	1.92	3.04	1.77	0.523	0.37
TAGCCTAGGTCACTGGGCCAGTATAGTACGCATC	3.06	3.92	4.68	0.296	2.8	2.92	0.878	0.192
